Measured values from PubChem BioAssay AID1159580 (chemical genetic matrix, 2015).
The whole screen tested about 5,500 compounds, of which about 2,000 (36%) were called active. Roughly 18% stayed inconclusive and do not appear here. Cut-off read from the data, not from the text of the source: active = normalized growth mostly below about 0.91 (no sharp cut-off); inconclusive = no clear call, values can overlap the other calls; inactive = mostly above about 0.92. The list shows a part of the results.

Assay: chemical genetic growth profiling, strain panel (AID 1159580);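 note: tested at 20 µM; growth read once vehicle control cultures reached saturation at 30 °C; 1 = growth at the plate median or of vehicle wells; lower values mean less growth of the strain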
Settings: S. cerevisiae deletion strains, growth OD
[1] = locus YAL013W, strain DEP1, active compounds read low
[2] = locus YNL153C, strain GIM3, active compounds read low
[3] = locus YNL322C, strain KRE1, active compounds read low
[4] = locus YPL055C, strain LGE1, active compounds read low

Measured: normalized growth

O=C(O)Cc1ccccc1I
inactive: [1] 1 | locus YBR229C, strain ROT2, active compounds read low 0.996 | locus YDL101C, strain DUN1, active compounds read low 0.99 | locus YDR150W, strain NUM1, active compounds read low 0.988 | locus YEL061C, strain CIN8, active compounds read low 1.02 | locus YGR078C, strain PAC10, active compounds read low 0.989 | locus YHR030C, strain SLT2, active compounds read low 1.06 | locus YHR087W, strain rtc3, active compounds read low 0.994 | locus YJL187C, strain SWE1, active compounds read low 0.952 | locus YJR043C, strain POL32, active compounds read low 1 | locus YJR075W, strain HOC1, active compounds read low 0.985 | locus YKL190W, strain CNB1, active compounds read low 1.02 | locus YLR039C, strain RIC1, active compounds read low 1.03 | locus YLR058C, strain SHM2 (second series), active compounds read low 1 | locus YLR085C, strain ARP6, active compounds read low 1.05 | locus YLR262C, strain YPT6, active compounds read low 1.05 | locus YML094W, strain GIM5, active compounds read low 1.01 | locus YMR219W, strain ESC1, active compounds read low 1.01 | locus YMR263W, strain SAP30, active compounds read low 1.01 | [2] 0.975 | locus YNL298W, strain CLA4 (second series), active compounds read low 1.07 | [3] 1 | locus YNR030W, strain Alg12, active compounds read low 1.03 | locus YOL006C, strain TOP1, active compounds read low 1.11 | [4] 0.978 | locus YPL241C, strain CIN2, active compounds read low 1.02 | locus YPR135W, strain CTF4, active compounds read low 1.05

N[C@@H](Cc1ccc(F)cc1)C(=O)O
inactive: [1] 1.01 | locus YAL040C, strain CLN3, active compounds read low 0.992 | locus YCL061C, strain MRC1 (second series), active compounds read low 0.995 | locus YDR363W, strain ESC2, active compounds read low 1.01 | locus YER002W, strain NOP16, active compounds read low 0.99 | [2] 0.995 | locus YNL175C, strain NOP13, active compounds read low 0.978 | locus YNL197C, strain WHI3, active compounds read low 0.995 | locus YNL224C, strain SQS1, active compounds read low 0.967 | [3] 1 | locus YOR083W, strain WHI5 (second series), active compounds read low 0.988 | [4] 0.99
